# Bioassay records (PubChem)
# Hits are enriched below; roughly 7.4% of the tested compounds scored in any of these assays.
# Luc counter – blocks Kinase-Glo luciferase, a counter-screen artifact; Q27757; Kinase-Glo luciferase, ATP luminescence, 8 min; Potency, µM (highest dose often 38.3 µM), without a hit: at the top dose activity change, negative = inhibition, actives largely listed as inhibitors; actives 0.28% (n = 200,000); note: % is set by controls: 0 for no effect and ±100 for the full control effect; nearly all actives have a fitted effect of over 60% in size
#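 Recombinant Kinase-Glo luciferase, 10 uM ATP (linear range), luciferin; imidazole pH 7.2 / KCl / MgCl2 / Tween / BSA buffer; 8 min RT; luminescence.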
# Rab9 prom act – activators of Rab9 promoter | Huh7 Rab9 promoter-luciferase reporter, luminescence, 24 h | Potency, µM (series often up to 9.22 µM), for inactives: top-dose activation, negative = inhibition, actives largely listed as activators | actives 2.8% (n = 320,000) | AID 485297; note: % of control where 0% means no effect; nearly all actives have a fitted effect of over 60% in size
#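 Using Huh7 cells stably transfected with Rab9 promoter–luciferase, compounds were incubated 24 h at 37 °C, 5% CO2; luciferase luminescence was read 10 min after reagent addition.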
# SMN2 splice enh – enhancers of SMN2 splice variant expression; AID 1458; HEK293 SMN2-luciferase splicing reporter, luminescence, 30-36 h; Potency, µM (doses to about 46.1 µM), for inactives: top-dose activity change, positive = activation, usual class: activators; actives 2.8% (n = 210,000); note: % of control where 0% means no effect; nearly all actives have a fitted effect of over 55% in size
#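 qHTS luciferase splicing reporter: luminescence rises when SMN2 exon 7 is included in transfected HEK293 cells. Compound exposure lasted 30-36 h at 37C, with 4.5 mM final sodium butyrate as control, followed by a ONE-Glo read.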
# FLuc counter – inhibits or activates purified firefly luciferase, miR-21 counter-screen; P08659; purified FLuc, Km substrates, luminescence inhibition; Potency, µM (series often up to 57.5 µM), for inactives: at the top dose activity change, negative = inhibition, actives largely listed as inhibitors; actives 6.9% (n = 360,000); AID 588342;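 note: plate controls were vehicle for no effect and reference inhibitor for full effect; nearly all actives have a fitted effect of over 55% in size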
# Target sequence (P08659 whole entry, looked up): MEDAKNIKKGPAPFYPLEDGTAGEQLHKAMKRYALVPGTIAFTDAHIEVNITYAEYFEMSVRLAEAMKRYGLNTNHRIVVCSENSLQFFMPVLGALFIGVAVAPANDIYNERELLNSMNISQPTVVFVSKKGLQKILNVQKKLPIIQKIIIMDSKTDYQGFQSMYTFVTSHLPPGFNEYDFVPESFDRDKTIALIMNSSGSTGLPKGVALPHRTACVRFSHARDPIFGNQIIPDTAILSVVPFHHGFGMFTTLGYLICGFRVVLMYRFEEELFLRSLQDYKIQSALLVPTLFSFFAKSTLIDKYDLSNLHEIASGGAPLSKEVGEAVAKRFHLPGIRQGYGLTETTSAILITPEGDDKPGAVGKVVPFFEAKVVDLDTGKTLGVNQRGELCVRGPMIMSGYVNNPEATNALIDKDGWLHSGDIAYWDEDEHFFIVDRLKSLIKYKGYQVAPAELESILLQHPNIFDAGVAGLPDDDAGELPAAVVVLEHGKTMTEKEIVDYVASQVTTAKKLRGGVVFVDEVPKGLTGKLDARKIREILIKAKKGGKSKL
#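 Purified P. pyralis luciferase, 10 nM final, with Km-level 10 uM D-luciferin and 10 uM ATP in 50 mM Tris acetate pH 7.5, 10 mM Mg acetate, 0.01% Tween-20, 0.05% BSA; 6-point qHTS titration about 60 µM downward; luminescence read.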
# ELG1 genotoxic – inducers of genotoxicity in HEK293T ELG1-luciferase cells; HEK293T ELG1-luciferase reporter, luminescence, 16 h; Potency, µM (doses to about 46 µM), for the others: at the highest dose activity change, positive = activation, actives largely listed as activators; actives 1.3% (n = 330,000); AID 504466; note: % of control where 0% means no effect; nearly all actives have a fitted effect of over 60% in size
#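 HEK293T cells expressing luciferase-tagged ELG1 were treated with compound or DMSO for 16 hr at 37°C. Luciferase activity was then read after 30 min with ONE-Glo at room temperature; rising signal flags genetic stress.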
# NPC1 prom act – activates the NPC1 promoter; AID 485313; actives 2.4% (n = 320,000); Potency, µM (titrated, usually from 9.22 µM), without a hit: at the highest dose activation, most hits filed as activators; Huh7 NPC1 promoter luciferase reporter, 24 h; note: % of control where 0% means no effect; nearly all actives have a fitted effect of over 60% in size
#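 Stable NPC1-promoter luciferase Huh7 line; cpd (DMSO) 24 h, 37 °C, 5% CO2; Amplite luciferase reagent 10 min RT; luminescence readout. qHTS format.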
# Active calls of the source: *; ? = inconclusive; . = no result shown; [ ] = another dose, or the depositor's remark. Calls come from the whole dose curve; as a rule, active = well fitted curve in the direction sought with a large enough effect; inconclusive = small, poorly fitted or top-dose-only effect, or another doubt; inactive = no such curve, though single readings can be large; an effect the other way counts as inactive or inconclusive. Potency is the fitted concentration of half-maximal effect.
SMILES,Luc counter,Rab9 prom act,SMN2 splice enh,FLuc counter,ELG1 genotoxic,NPC1 prom act
Cc1ccc2nc(-c3ccc(SCC(=O)Nc4nc(C)cs4)nc3)[nH]c2c1,-4.8%,2.82µM*,6.31µM*,0.536µM*,?,3.55µM*
CCOc1ccc(CCNC(=O)Cc2ccc(NC3=NC4CS(=O)(=O)CC4S3)cc2)cc1OCC (stereo not drawn),.,-3.2%,.,1.8%,2.4%,-3.5%
O=C(N/N=C/c1ccccc1C(=O)O)c1cc(-c2ccc3c4c(cccc24)CC3)n[nH]1,-1.1%,-7.6%,4.6%,15.1µM*,-0.9%,-6.1%
CC(/C=N/NC(=O)Cc1cccn1C)=C\c1ccccc1,12.8%,28.5%,12.9%,10.7µM*,14.7%,16.6%
CCCS(=O)(=O)Nc1cc2c(cc1NCc1ccccc1)n(C)c(=O)n2C,.,.,5.62µM*,?,.,.
N/C(=N\OC(=O)CCC1CCCCC1)c1cccc([N+](=O)[O-])c1,-1.1%,8.7%,-2.5%,10.7µM*,2.3%,9.4%
COc1ccccc1-c1cc(-c2ccc(C)cc2)nc(SCc2nnc(-c3ccccc3)o2)c1C#N,-0.1%,-10.4%,-19.5%,-1.2%,-0.9%,-0.5%
Cc1ccc(NC(=O)C2CCCN(S(=O)(=O)c3ccc(C)cc3)C2)cc1 (stereo not drawn),.,.,5.1%,0.4%,.,.
Cc1ccc2nc(-c3ccc(N4C(=NC(=O)CCC(=O)O)SC5CS(=O)(=O)CC54)cc3)sc2c1 (stereo not drawn),.,4.47µM*,.,10.7µM*,?,?
CCC(C=C[C@@H]1OC(=O)C=C[C@H]1C)=C[C@H](C)CC=CC(C)=C[C@@H](C)C(=O)[C@@H](C)[C@H](O)[C@@H](C)CC(C)=CC(=O)O,-1.2%[39.9 µM],.,.,.,.,.
Cc1sc2ncnc(N3CCC(C(=O)Nc4nc(-c5cccs5)cs4)CC3)c2c1C,.,-19.9%,.,10.7µM*,1.1%,-21.1%
Cc1ccc(NC(=O)c2onc(C)c2Cl)cc1,-4.9%,?,14.1µM*,13.5µM*,16.4µM*,14.7%
O=C(Nc1ccccc1N1CCCCC1)c1ccc(-c2cccc(Cl)c2)o1,-2.6%,-2.4%,-40.3%,-10.5%,3.8%,3.5%
COc1ccccc1NC(=O)c1cnc(SCC(=O)N2CCOCC2)n(C)c1=O,.,.,.,7.57µM*,.,.
CNC[C@H](Cc1cccc2ccccc12)NC[C@H](CCSC)NCC1CCC(C(C)(C)C)CC1 (stereo partly drawn),.,.,.,.,-2.3%,.
Cc1sc2ncnc(SCC(=O)N3CCCC(C(N)=O)C3)c2c1C (stereo not drawn),.,-4.5%,.,1.3%,2.5%,4.0%
Cc1ccc(NC(=O)c2cnn(-c3ccccc3)c2C)cc1C,.,0.631µM*,.,0.338µM*,?,0.398µM*
CCc1ccc(Nc2oc(C)cc(=O)c2C(C)=O)cc1,-4.5%,16.3%,-10.2%,19µM*,15.0%,23.0%
Cn1nccc1C(=O)Oc1ccc(/C=N/NC(=O)c2ccccc2O)cc1,-1.6%,8.8%,-16.9%,16.9µM*,2.0%,-0.5%
Nc1ccc2oc3ccc(N)cc3c(=O)c2c1,-5.2%,3.98µM*,?,23.9µM*,?,2.51µM*
COc1ccc(C(=O)N/N=C/C(Br)=C/c2ccccc2)cc1,-1.9%,19.4%,11.3%,3.01µM*,-2.2%,8.8%
Cn1nccc1C(=O)Nc1sc2c(c1C#N)CCCC2,.,5.8%,.,?,11.3%,11.8%
O=C(OCC(=O)N1CCCCCC1)c1ccccc1Br,.,1.78µM*,.,5.36µM*,?,2.24µM*
O=C(Nc1ccc2c(c1)OCCO2)c1ccco1,-29.7%,2.24µM*,10µM*,8.49µM*,3.66µM*,2µM*
Cc1ccc(-n2c(=O)c3ccc(C(=O)NCc4ccccc4Cl)cc3n(Cc3cccc(F)c3)c2=O)cc1,.,.,-1.5%,1.0%,.,.
SMILES,Luc counter,Rab9 prom act,SMN2 splice enh,FLuc counter,ELG1 genotoxic,NPC1 prom act
O=C1NC(c2ccc(Br)cc2)Nc2sc3c(c21)CCC3 (stereo not drawn),-3.6%,?,-15.1%,?,12.3%,?
C/C(=N\NC(=O)c1cccc(S(=O)(=O)N2CCCC2)c1)c1cccs1,0.2%,?,27.2%,?,3.3%,16.1%
COc1ccc(NC(=O)CSc2n[nH]c(-c3ccccc3)n2)cc1S(N)(=O)=O,.,2.1%,.,12µM*,2.4%,-4.8%
COC(=O)c1ccc(/C=N/Nc2nc3ccccc3[nH]2)cc1,-11.0%,3.16µM*,?,8.49µM*,20.6µM*,3.16µM*
COc1cc(/C=N/n2cnnc2)ccc1OCc1ccccc1,-4.9%,-17.0%,7.9%,-12.5%,3.6%,-2.7%
Cc1ccc2ccccc2c1[N+](=O)[O-],.,.,5.7%,.,.,.
Fc1ccc(-n2nnc(-c3ccccc3Br)n2)cc1,.,-0.2%,.,4.3%,-4.2%,-0.1%
Clc1ccc(COn2c(-c3ccc(Cl)cc3)nc3ccccc32)cc1,-5.5%,4.2%,-24.4%,?,-1.9%,-3.6%
Cc1ccc(Sc2ccc(S(=O)(=O)Nc3ccc(CC(=O)O)cc3)cc2)cc1C,.,-1.2%,.,0.4%,-2.2%,-0.2%
COc1ccc(-c2noc(-c3ccc(Cl)cc3[N+](=O)[O-])n2)cc1OC,-2.0%,3.98µM*,25.1µM*,4.26µM*,17.1%,?
Nc1ccc(NC(=O)c2ccc(C(=O)Nc3ccc(N)cc3)cc2)cc1,.,18.8%,.,-1.4%,-0.9%,14.2%
COc1ccccc1N(C)S(=O)(=O)c1ccc(C(=O)NNC(=O)c2ccccc2O)cc1,.,-26.1%,.,-1.5%,0.7%,-5.3%
COc1cc(C2C(C(=O)Nc3ccc(C)cc3C)=C(C)Nc3nc4ccccc4n32)cc(OC)c1OC (stereo not drawn),.,.,9.3%,-0.1%,.,.
CCc1cc(C(C)=O)c(O)cc1OCCCCCC(C)(C)c1nn[nH]n1,-4.9%,.,-17.2%,.,.,.
COc1ccc2c(c1)c(=O)oc1c(C)c(OCc3ccc(C(=O)O)cc3)ccc12,.,6.8%,.,23.9µM*,2.7%,-4.7%
O=C(Nc1scc(-c2ccc(F)cc2)c1C(=O)O)c1ccco1,-5.5%,24.0%,?,16.9µM*,?,26.3%
COc1ccccc1CNC(=O)C(CC(C)C)N1Cc2ccccc2C1=O (stereo not drawn),.,.,.,-5.0%,.,.
CCOC(=O)C1(CCCc2ccccc2)CCN(CC(O)CO)CC1 (stereo not drawn),-4.0%,0.2%,.,-0.8%,-2.7%,-1.5%
O=C(COC(=O)/C=C/c1ccc(OC(F)F)cc1)Nc1cccc(S(=O)(=O)N2CCCC2)c1,.,-6.7%,.,19µM*,9.1%,0.3%
Cc1ccc(CNc2cc(C)nc3nc(-c4cccc(C)c4)nn23)cc1,.,.,.,12µM*,.,.
Cc1cc(-n2c(C)cc(C(=O)CSc3nnnn3-c3ccccc3)c2C)no1,-0.6%,0.0%,-34.3%,-9.6%,-20.0%,-1.4%
Cc1cccc(/C=N/N2CCN(c3ccccc3)CC2)c1,-5.0%,?,17.8µM*,7.57µM*,?,?
